Sampled rows, rich in hits. Any-hit rate of the full collection: about 0.79%.
RE007 growth inh – qHTS Assay for Inhibitors of the HIV-1 protein Vpr. 0.21% of 360,000 active. AID 651644, 2012. Potency, µM (doses to about 92.2 µM), actives largely listed as inhibitors. S. pombe RE007 Vpr strain, BacTiter-Glo ATP luminescence, 24 h; active means well fitted falling curve with a large enough effect; inconclusive means small, poorly fitted or top-dose-only effect; inactive means no such curve, though single readings can be large or run the other way; further: nearly all actives have a fitted effect of over 50% in size
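Fission yeast strain RE007, carrying one chromosomally integrated HIV-1 vpr copy, was seeded at OD 0.01 in PMG+AL medium with 23 nL pinned compound. After 24 h at 30 °C and 99% humidity, viability was read by BacTiter-Glo luminescence.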
AmpC inh no detg – qHTS Inhibitors of AmpC Beta-Lactamase (assay without detergent). Potency, µM (titrated, usually from 57.1 µM), actives largely listed as inhibitors. P00811. 0.52% of 330,000 active. AID 485341, 2010. AmpC nitrocefin hydrolysis, absorbance 480 nm, 0.0001% Triton; further: nearly all actives have a fitted effect of over 20% in size
Target sequence (P00811 whole entry, looked up): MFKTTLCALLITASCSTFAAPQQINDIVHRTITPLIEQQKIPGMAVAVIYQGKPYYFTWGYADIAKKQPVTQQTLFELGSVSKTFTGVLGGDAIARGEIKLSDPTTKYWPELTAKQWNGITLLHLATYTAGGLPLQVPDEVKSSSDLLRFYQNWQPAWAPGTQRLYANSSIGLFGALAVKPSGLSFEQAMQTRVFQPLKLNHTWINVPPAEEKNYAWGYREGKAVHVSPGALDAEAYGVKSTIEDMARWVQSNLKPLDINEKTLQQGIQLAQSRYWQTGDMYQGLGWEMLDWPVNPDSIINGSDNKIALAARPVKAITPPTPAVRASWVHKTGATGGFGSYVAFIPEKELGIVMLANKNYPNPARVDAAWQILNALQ
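AmpC (5.3 nM in the dispensed reagent) in 20 mM phosphate pH 7.0 with 0.01% (detergent screen) or 0.0001% Triton X-100 was preincubated with compounds for 15 min at room temperature. Nitrocefin was then added from an 800 uM solution, and hydrolysis was followed at 480 nm.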
AMA1 RON2 block – qHTS for Inhibitors of AMA1-RON; Towards Development of Antimalarial Drug Lead: Primary Screen | 0.2% of 360,000 active | AlphaScreen AMA1-biotinylated RON2 peptide binding | AID 720542, 2013 | Potency, µM (titrated, usually from 58.2 µM), most hits filed as inhibitors; further: nearly all actives have a fitted effect of over 45% in size
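AMA1 (3D7) with his tag at 25 nM final met compounds first, then biotinylated RON2 peptide at 25 nM; detection used donor plus acceptor beads, 10 µg/mL apiece, read by AlphaScreen after 30 min at room temperature.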
AmpC detergent – qHTS Inhibitors of AmpC Beta-Lactamase (assay with detergent); P00811; AmpC hydrolysis of nitrocefin, absorbance 480 nm, 0.01% Triton; Potency, µM (top dose mostly 114 µM), hits mostly inhibitors; 0.041% of 370,000 active; AID 485294, 2010; further: nearly all actives have a fitted effect of over 25% in size
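20 mM phosphate pH 7.0 + 0.01% (detergent screen) or 0.0001% Triton X-100; 5.3 nM AmpC reagent; cpd preinc 15 min RT; nitrocefin (800 uM stock) to start; A480 q20 s × 4 min; Activity was normalised to no-enzyme and no-compound control wells.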
Numbers stand for hits; [ ] = dose if it differs, or a comment. Unless noted, the call rests on the fitted dose curve; in most records, active means well fitted curve in the direction sought with a large enough effect; inconclusive means small, poorly fitted or top-dose-only effect, or another doubt; inactive means no such curve, though single readings can be large; an effect the other way counts as inactive or inconclusive.

Results for COc1cccc(NC(=O)Nc2nnc(CC(=O)NCc3ccccc3)s2)c1 ?
RE007 growth inh: inactive; AmpC inh no detg: 25.1µM; AMA1 RON2 block: inactive; AmpC detergent: inactive

How did Cc1ccc(CNCc2c(C(=O)O)c(C)n(Cc3ccc(C)cc3)c2C)cc1 do in these assays?
AmpC detergent: inactive

What do the screens show for `COc1ccccc1C(C[N+](=O)[O-])c1c(N)n(C)c(=O)n(C)c1=O` (configuration not stated)?
RE007 growth inh: 35.5µM; AmpC inh no detg: inactive; AMA1 RON2 block: inactive; AmpC detergent: inactive

How did Nc1nc(-c2cccc(Br)c2)cs1 do in these assays?
RE007 growth inh: 14µM; AmpC inh no detg: inactive; AMA1 RON2 block: inactive; AmpC detergent: inactive

How did COc1ccccc1OCc1ccc(C(=O)NC(C)(C)C)o1 do in these assays?
RE007 growth inh: inactive; AmpC inh no detg: inactive; AMA1 RON2 block: inactive; AmpC detergent: inactive

How did O=C(Nc1ccccc1)NC1(C(=O)NCCCN2CCOCC2)CCCCC1 do in these assays?
RE007 growth inh: inactive; AmpC inh no detg: inactive; AMA1 RON2 block: inactive; AmpC detergent: inactive

What do the screens show for `Clc1ccc(/C=N/Nc2nc(Cl)nc3ccccc23)cc1`?
RE007 growth inh: inactive; AmpC inh no detg: 18µM; AMA1 RON2 block: inactive; AmpC detergent: inactive

How did COc1ccc(Nc2ncc3c(n2)CCN(Cc2ccccc2C)C3)c(OC)c1 do in these assays?
AmpC detergent: inactive

How did Cc1ccn2c(C(=O)CSc3ccccc3Cl)c(C)nc2c1 do in these assays?
RE007 growth inh: inactive; AmpC inh no detg: 0.32µM; AMA1 RON2 block: inactive; AmpC detergent: inactive

How did COCCNC(=O)c1cc(-c2cccs2)on1 do in these assays?
RE007 growth inh: inactive; AmpC inh no detg: 6.3µM; AMA1 RON2 block: inactive; AmpC detergent: inconclusive

How did Cn1c(=O)cc(SCC(=O)N2CCN(c3ccccc3F)CC2)c2ccc(Cl)cc21 do in these assays?
AmpC detergent: inactive

How did CN1CCN(c2nc3c(c(=O)n(C)c(=O)n3C)n2CC(N)=O)CC1 do in these assays?
RE007 growth inh: inactive; AmpC inh no detg: inactive; AMA1 RON2 block: inactive; AmpC detergent: 32µM

Results for O=C1CN(C(=O)c2ccc(S(=O)(=O)N3CCCCC3)cc2)C(c2ccc(F)cc2)c2cc(Cl)ccc2N1 (configuration not stated) ?
AmpC detergent: inactive

What do the screens show for `O=c1c2cc(C(F)(F)F)ccc2sn1-c1ccccc1`?
RE007 growth inh: 8.9µM; AMA1 RON2 block: inactive

Results for CC(=O)Nc1ccc(S(=O)(=O)Nc2ccc(S(=O)(=O)N3CCCCCC3)cc2)cc1 ?
RE007 growth inh: inactive; AmpC inh no detg: 20µM; AMA1 RON2 block: inactive; AmpC detergent: inactive

How did COC(=O)c1ccc(NC(=O)CN2C(=O)c3cccc4cccc2c34)cc1 do in these assays?
AmpC detergent: inactive

What do the screens show for `Cc1cccc(NC(=O)CSc2nc3[nH]ncc3c(=O)n2-c2ccccc2)c1`?
AmpC inh no detg: 8.9µM; AmpC detergent: inactive

What do the screens show for `COc1cc(/C=N/NC(=O)c2ccncc2)ccc1OC(=O)c1ccco1`?
RE007 growth inh: inactive; AmpC inh no detg: inactive; AMA1 RON2 block: inactive; AmpC detergent: inactive

What do the screens show for `O=[N+]([O-])c1ccc(N2CCOCC2)cc1O`?
RE007 growth inh: inactive; AmpC inh no detg: inactive; AMA1 RON2 block: inactive; AmpC detergent: inactive

Results for CCOC(=O)Cn1c(=O)oc2cc(S(=O)(=O)N3CCCc4ccccc43)ccc21 ?
RE007 growth inh: inactive; AmpC inh no detg: inactive; AMA1 RON2 block: inactive; AmpC detergent: inconclusive

What do the screens show for `CCOC(=O)C1CCN(Cc2ccccc2C(F)(F)F)CC1`?
RE007 growth inh: inactive; AmpC inh no detg: inactive; AMA1 RON2 block: inactive; AmpC detergent: inactive

Results for O=c1c2cc(F)ccc2sn1-c1ccccc1 ?
RE007 growth inh: 11µM; AmpC inh no detg: inactive; AMA1 RON2 block: inactive; AmpC detergent: inactive

How did CC1CCN(c2nc(-c3ccc(C(C)(C)C)cc3)nc3ccccc23)CC1 do in these assays?
AmpC detergent: inactive

What do the screens show for `O=C1CC(N2CCOCC2)C(=O)N1c1cc(Cl)cc(Cl)c1` (configuration not stated)?
RE007 growth inh: 11µM; AmpC inh no detg: inactive; AMA1 RON2 block: inactive; AmpC detergent: inactive

Results for Cc1nc2ncccn2c1-c1csc(Nc2ccc(N(C)C)cc2)n1 ?
RE007 growth inh: inactive; AmpC inh no detg: inactive; AMA1 RON2 block: 14.1µM; AmpC detergent: inactive

How did CCN(CC)c1ccc(/C=C2\C(=O)N(c3nnc(C)c(=O)[nH]3)N=C2C)cc1 do in these assays?
RE007 growth inh: inactive; AmpC inh no detg: inactive; AMA1 RON2 block: 14µM; AmpC detergent: inactive

How did CC(C)CC(C(=O)NCc1ccc(F)cc1)N1Cc2ccccc2C1=O (configuration not stated) do in these assays?
AmpC detergent: inactive

What do the screens show for `O=C(NCCCN1CCN(c2cccc(Cl)c2)CC1)Nc1ccccc1C(F)(F)F`?
AmpC detergent: inactive

How did COc1ccc(-c2ccc(C(=O)NCc3ccc(N4CCN(C)CC4)cc3)c3occc23)c(C)c1 do in these assays?
RE007 growth inh: inactive; AMA1 RON2 block: 16µM

How did COc1cc(OC)cc(N2C(=O)CC(N3CCC(C(=O)N4CCCCC4)CC3)C2=O)c1 (configuration not stated) do in these assays?
RE007 growth inh: 32µM; AmpC inh no detg: inactive; AMA1 RON2 block: inactive; AmpC detergent: inactive

What do the screens show for `c1ccc(-c2cn3nc(-c4ccccc4)sc3n2)cc1`?
RE007 growth inh: inactive; AMA1 RON2 block: inactive

What do the screens show for `O=C(NCC(c1ccco1)N1CCc2ccccc21)C(=O)Nc1ccccc1F` (configuration not stated)?
RE007 growth inh: inactive; AmpC inh no detg: inactive; AMA1 RON2 block: inconclusive; AmpC detergent: inactive

What do the screens show for `COc1cccc(CNC(=O)CCc2c(C)c3cc4c(C)c(C)oc4cc3oc2=O)c1`?
AmpC detergent: inactive

What do the screens show for `C[C@]12CC(=CO)C(=O)C[C@@H]1CC[C@@H]1[C@@H]2CC[C@@]2(C)[C@H]1CC[C@]2(C)O`?
AmpC inh no detg: inactive; AmpC detergent: 50µM

What do the screens show for `CSc1nc2c(cnn2-c2ccc(C)c(C)c2)c(=O)[nH]1`?
RE007 growth inh: inactive; AmpC inh no detg: inactive; AMA1 RON2 block: inactive; AmpC detergent: inconclusive

Results for OC(CNCc1ccccc1)Cn1ccc2ccccc21 (configuration not stated) ?
RE007 growth inh: inactive; AmpC inh no detg: 18µM; AMA1 RON2 block: inactive; AmpC detergent: inactive

Source: PubChem (National Center for Advancing Translational Sciences (NCATS))
